# Shown are actives, neighbours in structure and some others; about 2.3% of the full set was active somewhere.
# SENP7 inh: SENP7 protease inhibitors, primary screen, biochemical, luminescence, uHTS. inhibition, % at 5 µM. 330,000 compounds, 1.5% hits. Sentrin-specific protease 7 (Homo sapiens), Q9BQF6. recombinant SENP7, Z-RLRGG-aminoluciferin luminescence, 40 min;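 active = inhibition above about 50% at the single test dose, limit read from the data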;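 also: plate controls were DMSO with enzyme for no effect and no enzyme buffer wells for full effect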
# Target sequence (Q9BQF6 706-1050 limits assumed): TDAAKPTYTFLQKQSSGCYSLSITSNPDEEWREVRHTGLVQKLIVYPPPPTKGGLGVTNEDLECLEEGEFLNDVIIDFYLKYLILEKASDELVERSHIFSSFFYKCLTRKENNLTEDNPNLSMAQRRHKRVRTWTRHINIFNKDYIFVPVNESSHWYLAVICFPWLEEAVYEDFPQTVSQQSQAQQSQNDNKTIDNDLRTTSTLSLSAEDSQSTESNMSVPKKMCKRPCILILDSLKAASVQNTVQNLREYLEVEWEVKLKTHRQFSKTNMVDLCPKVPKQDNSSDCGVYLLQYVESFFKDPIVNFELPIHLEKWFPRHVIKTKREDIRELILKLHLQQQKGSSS
# SENP6 block: SENP6 protease inhibitors, primary screen, biochemical, luminescence, uHTS. 330,000 compounds, 1.8% hits. inhibition, % at 10 µM. Recombinant SENP6 catalytic domain, aminoluciferin luminescence. Sentrin-specific protease 6 (Homo sapiens), Q9GZR1. AID 2599, 2010;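 active = inhibition above about 50% at the single tested dose, limit read from the data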;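 also: plate controls were DMSO wells with enzyme for no effect and DMSO wells lacking enzyme for full effect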
# HSP90 inh: HSP90 inhibitors, primary screen, cell lysate, luminescence. Heat shock protein HSP 90 (rabbit reticulocyte lysate; luciferase refolding). Rabbit reticulocyte lysate, luciferase refolding luminescence, 3 h. inhibition, % at 5.6 µM. 290,000 compounds, 0.91% hits. AID 1789, 2009;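 active = inhibition above the screen-wide mean plus 3 SD, computed separately per campaign, cut at about 16% in these data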;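 also: 0% = DMSO wells and 100% = 60 µM geldanamycin wells; inhibitors lower the luminescence because luciferase stays unfolded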
# LGR2 inh: inhibitors of bursicon-induced LGR2 CRE-luciferase signal, primary screen, cell-based, HEK293, CRE-luciferase reporter, bursicon stimulation. Drosophila bursicon receptor LGR2 (rickets). bursicon-stimulated, 4 h. inhibition, % at 9.99 µM. 380,000 compounds, 0.35% hits;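 active = drop in luminescence signal, shown as inhibition above about 50% in the replicate tests, limit read from the data, passing the limit was not always enough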;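 also: agonist challenge used bursicon conditioned medium at about half maximal strength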
# SENP8 block-1: SENP8 protease inhibitors, primary screen, biochemical, luminescence; Sentrin-specific protease 8 (Homo sapiens), Q96LD8; 330,000 compounds, 1.2% hits; inhibition, % at 10 µM; AID 2540, 2010; purified SENP8, Z-RLRGG-aminoluciferin cleavage; in the data active = inhibition above about 50%
# Target sequence (Q96LD8 whole entry, looked up): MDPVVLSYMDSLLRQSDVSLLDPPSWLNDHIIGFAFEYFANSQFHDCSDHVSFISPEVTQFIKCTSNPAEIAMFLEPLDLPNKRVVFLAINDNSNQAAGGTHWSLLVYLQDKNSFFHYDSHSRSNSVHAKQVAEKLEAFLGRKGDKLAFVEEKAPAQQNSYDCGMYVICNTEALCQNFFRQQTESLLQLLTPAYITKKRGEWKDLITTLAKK
# SENP8 block-2: human SENP8 protease inhibitors, primary screen, biochemical, fluorescence, Nedd8 protein substrate, uHTS; Sentrin-specific protease 8 (Homo sapiens), Q96LD8; recombinant SENP8; 360,000 compounds, 0.64% hits; inhibition, % at 20 µM; in the data active = inhibition mostly above about 40%, no sharp cut-off; inactive = mostly below about 27%
# SENP8 conf: human SENP8 protease inhibitors, confirmation, biochemical, Nedd8 protein substrate, single concentration | AID 624319, 2012 | purified SENP8, Nedd8-AMC/pro-Nedd8 cleavage fluorescence, 30 min | 1,400 compounds, 15% hits | shares compounds with SENP8 block-2 | inhibition, % at 25 µM; in the data active = inhibition mostly above about 39%, no sharp cut-off; inactive = mostly below about 34%
# The depositor's hits bear a star; . = not tested or not shown.
SMILES,SENP7 inh,SENP6 block,HSP90 inh,LGR2 inh,SENP8 block-1,SENP8 block-2,SENP8 conf
CC(C)[C@H](NC(=O)N1c2ccccc2NC(=O)[C@@H]1C(C)C)C(=O)N1CCC(C(=O)O)CC1,3.5,8.1,-0.9,.,5.7,44.9*,-4.3
COc1ccc(S(=O)(=O)N(C)C[C@H]2Oc3c(NC(=O)NC4CCCCC4)cccc3C(=O)N([C@@H](C)CO)C[C@H]2C)cc1,.,.,.,-19.4,.,.,.
CCOC(=O)c1sc(=S)n(-c2cc(OC)ccc2OC)c1N,12.6,-0.6,-2.6,.,-3.4,40.3*,23.4
O=[N+]([O-])c1ccc(N2CCN(S(=O)(=O)c3ccccc3)CC2)cc1NCc1cccnc1,-6.4,0.1,1.8,.,-4.0,49.9*,14.1
CN1CCN(C(=O)C[C@H]2C=C[C@H](NC(=O)Cc3ccccn3)[C@@H](CO)O2)CC1,.,.,.,-5.8,.,.,.
Cn1cnnc1Sc1cc(N2CCN(S(=O)(=O)c3ccc(Cl)c(Cl)c3)CC2)ccc1[N+](=O)[O-],-3.4,-66.2,-0.9,.,-12.1,61.5*,20.7
Cc1ccc(OCCCC(=O)N(C)CC(=O)Nc2ccccc2Br)cc1,10.5,1.6,.,2.4,-1.1,37.2*,-5.1
Oc1ccc(-c2csc(NCc3ccco3)n2)cc1,-2.1,-17.1,-2.9,.,-7.8,4.9,.
C[C@@H]1CN([C@@H](C)CO)C(=O)c2cccc(NC(=O)CCCCCC(=O)Nc3ccccc3N)c2O[C@@H]1CN(C)S(=O)(=O)c1ccc(Cl)cc1,.,.,.,-0.9,.,.,.
CCOC(=O)Cn1c2ccc(OC)cc2c2nc3ccccc3nc21,3.2,5.7,3.4,.,-5.4,58.2*,11.5
Cc1nnc2n(-c3ccccc3)c(=O)c3ccccc3n12,-3.7,2.7,.,-5.1,-1.4,40.7*,1.2
COc1cc(OC)cc(C(=O)Nc2cccc(NC(=O)c3ccccc3)c2)c1,-3.9,-7.0,-2.4,-8.7,-2.8,17.5,.
C[C@@H]1CN([C@@H](C)CO)C(=O)c2cc(NC(=O)NC3CCCCC3)ccc2O[C@H]1CN(C)Cc1ccc2c(c1)OCO2,.,.,.,33.4,.,.,.
Cc1nc(SCC(=O)O)c2oc3ccccc3c2n1,6.1,-8.6,2.6,.,6.3,46.9*,12.2
C[C@H]1CN([C@@H](C)CO)C(=O)c2ccccc2-c2ccccc2CO[C@@H]1CN(C)C(=O)Nc1ccccc1C(F)(F)F,.,.,.,-8.6,.,.,.
CC(=O)c1cccc(NC(=O)C2CCCN2S(=O)(=O)c2cccs2)c1 (stereo not drawn),.,.,.,-10.8,.,41.0*,17.2
CCC(C)N(C)C1CCN(C(=S)Nc2cccc(SC)c2)CC1 (stereo not drawn),8.5,-29.5,2.6,13.8,4.9,43.3*,29.4
C[C@@H]1CN([C@H](C)CO)S(=O)(=O)c2ccc(-c3ccncc3)cc2O[C@@H]1CN(C)C(=O)c1cccc(F)c1,.,.,.,4.3,.,.,.
COc1ncccc1C(=O)Nc1c(-c2ccccc2)[nH][nH]c1=O,.,.,.,3.0,.,15.8,.
O=C(COc1ccccc1)c1ccccc1,.,.,.,-49.6,.,11.5,.
O=C(CCCn1c(=O)oc2ccccc21)N1CCc2ccccc2C1,-0.5,-2.8,-1.4,.,-7.5,48.3*,78.4*
COc1ccc(-c2cc(=O)n(CCC#N)[nH]2)cc1,28.3,22.2,64.6*,0.6,9.7,43.2*,40.0
COc1ccc(NC2=Nc3ccccc3CC2)cc1,3.6,28.3,0.8,.,12.0,24.2,.
O=[N+]([O-])c1ccc(Cl)cc1Sc1cccc2cccnc12,-5.6,-21.5,0.1,.,0.1,41.9*,-0.4
O=C(C[C@H]1C[C@@H]2c3cc(NC(=O)C4CCOCC4)ccc3O[C@@H]2[C@@H](CO)O1)NCc1ccc2c(c1)OCO2,.,.,.,3.8,.,.,.
SMILES,SENP7 inh,SENP6 block,HSP90 inh,LGR2 inh,SENP8 block-1,SENP8 block-2,SENP8 conf
O=C(Nc1cc(-c2ccccc2)[nH]n1)c1ccc(Cl)cc1,67.2*,68.7*,-2.1,-62.1,47.5,40.2*,1.6
CCOC(=O)N1CCN(C(=O)c2ccc3nc(N4CCC(C)CC4)sc3c2)CC1,1.4,-8.3,14.2,-19.9,-6.6,-1.3,.
C[C@@H]1CCCCO[C@@H](CN(C)Cc2ccc(Cl)c(Cl)c2)[C@H](C)CN([C@@H](C)CO)C(=O)c2cc(NC(=O)Nc3cccc4ccccc34)ccc2O1,.,.,.,18.8,.,.,.
O=c1[nH]cnc2c1ccn2C1OC(CO)C(O)C1O (stereo not drawn),.,.,.,.,.,41.2*,8.8
O=c1[nH]c(N/N=C/c2ccccc2)nc2ccccc12,7.8,29.1,-1.3,-22.0,-7.2,-312.7,.
Cc1c(N=C2N=C(NC(=O)NC(C)(C)C)c3ccccc32)c(=O)n(-c2ccccc2)n1C,-1.2,-10.9,-1.5,8.8,-5.9,9.0,.
COc1ccc(C/C(N)=N/OC(=O)c2cccs2)cc1,0.0,-3.8,-1.8,-20.8,-3.3,5.7,.
COc1ccc(S(=O)(=O)N(C)C[C@H]2OCCCC[C@H](C)Oc3ccc(NC(=O)c4ccncc4)cc3C(=O)N([C@H](C)CO)C[C@H]2C)cc1,.,.,.,4.9,.,.,.
S=c1nc2ccccc2c2nc(-c3ccccc3Br)[nH]n12,-5.7,-10.2,0.6,3.4,-3.5,24.0,.
COc1ccc(C(=O)C(CCCCC(CN(C)C)C(=O)c2ccc(OC)cc2)CN(C)C)cc1 (stereo not drawn),-0.5,-10.4,0.3,.,0.0,41.7*,12.3
Cc1cccc(C)c1NC(=O)c1ccc([N+](=O)[O-])s1,-6.9,42.0,-0.1,8.7,1.5,29.3*,9.7
O=C(Nc1ccc2c(c1)OCO2)Nc1ccc2c(c1)OCO2,39.3,3.3,-3.5,-39.1,5.7,5.8,.
CC(C)(C)c1cc(=O)n(-c2ccccc2)[nH]1,.,.,1.7,8.9,.,86.7*,27.0
C/C(=N\Nc1ccc(S(N)(=O)=O)cc1[N+](=O)[O-])c1ccco1,-3.7,-0.1,0.3,-15.4,-8.4,47.6*,12.3
Cc1cc(C)n(-c2cc(N3CCN(S(=O)(=O)c4ccc(C)c(C)c4)CC3)ccc2[N+](=O)[O-])n1,8.6,6.8,1.6,.,-2.1,44.4*,12.8
CC1(C)Cc2c(sc(NC(=O)C(=O)N3CCCC3)c2C(=O)O)CO1,15.5,3.6,-2.9,19.3,-6.8,22.5,.
CNC(=S)N/N=C/c1ccc(-c2ccc(Cl)c([N+](=O)[O-])c2)o1,2.8,13.6,4.8,-10.2,13.7,33.1*,1.2
O=C(CC(=O)c1ccccc1)c1ccccc1,.,.,.,-51.6,.,4.7,.
COc1ccc(-c2cc(=O)[nH]c(=O)[nH]2)cc1,-1.3,-3.9,1.9,.,1.7,-3.9,.
Cc1ccc(-c2ccc(/C=N/NC(=S)Nc3ccccc3)o2)cc1[N+](=O)[O-],4.1,19.8,-4.3,-3.2,0.2,22.7,.
O=C(C[C@H]1CC[C@H]2[C@@H](COC[C@@H](O)CN2C(=O)c2ccc(F)cc2)O1)NCCCN1CCOCC1,.,.,.,-1.9,.,.,.
